Experiments:
Conditions in all cases: Compound Concentration (nM):1000
EIF2AK1 = test system: EIF2AK1
EPHA1 = test system: EPHA1
EPHA2 = test system: EPHA2
EPHA3 = test system: EPHA3
EPHA4 = test system: EPHA4
EPHA5 = test system: EPHA5
EPHA6 = test system: EPHA6
EPHA7 = test system: EPHA7
EPHA8 = test system: EPHA8
EPHB1 = test system: EPHB1
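Note: KINOMEscan scanMAX binding as percent activity remaining versus control; lower means stronger binding.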

SMILES	Percent Control (EIF2AK1)	Percent Control (EPHA1)	Percent Control (EPHA2)	Percent Control (EPHA3)	Percent Control (EPHA4)	Percent Control (EPHA5)	Percent Control (EPHA6)	Percent Control (EPHA7)	Percent Control (EPHA8)	Percent Control (EPHB1)
CCn1c(-c2nonc2N)nc2c(C#CC(C)(C)O)nc(OCCNC)cc21.Cl [GSK949675]	100%	100%	100%	100%	100%	98%	100%	100%	100%	100%
C/C(Nc1ccc(S(N)(=O)=O)cc1)=C1/C(=O)Nc2ccccc21 [GW335962X]	100%	100%	98%	100%	92%	100%	85%	100%	100%	100%
COc1cccc(-n2ncc3c(N/N=C/c4ccncc4)ncnc32)c1 [GW784752X]	100%	87%	100%	100%	98%	100%	100%	100%	100%	100%
COc1ccc(COc2ccc(Cc3cnc(N)nc3N)cc2OC)cc1 [GW632580X]	100%	97%	100%	100%	99%	93%	98%	100%	90%	90%
COc1ccc2c(-c3ccnc(Nc4cccc(OC(F)(F)F)c4)n3)cnn2n1 [GW810372X]	100%	64%	91%	100%	86%	100%	100%	100%	100%	100%
COc1cc2ncnc(Nc3ccc4c(cnn4Cc4ccccc4)c3)c2cc1OC.Cl [GW282449A]	100%	100%	100%	100%	100%	100%	100%	100%	100%	100%
Cl.O=C(O[C@H]1CN[C@H](C#Cc2cc3ncnc(Nc4ccc5c(cnn5Cc5ccccc5)c4)c3s2)C1)N1CCOCC1 [GSK200398A]	100%	87%	96%	94%	96%	100%	95%	100%	100%	100%
COC(=O)Nc1nc2ccc(Oc3ccc(NC(=O)Nc4cc(C(F)(F)F)ccc4F)cc3)cc2s1.Cl [GW693917A]	100%	19%	14%	9.9%	12%	52%	11%	16%	0.5%	31%
CCc1ccc(Oc2nccc(-c3c(-c4ccc(F)cc4)ncn3C3CCNCC3)n2)cc1 [SB-242719]	100%	94%	95%	95%	95%	100%	90%	100%	97%	100%
C[C@@H](Oc1cc(-n2cnc3ccc(OC4CCN(C)CC4)cc32)sc1C(N)=O)c1ccccc1Cl [GSK579289A]	62%	69%	100%	81%	97%	100%	96%	89%	81%	82%
NS(=O)(=O)c1ccc(N/N=C2\C(=O)Nc3ccc(-c4cnco4)cc32)cc1 [GW276655]	58%	79%	100%	85%	88%	89%	87%	100%	94%	96%
Cl.O=S1CCN(Cc2ccc(-c3ccc4ncnc(Nc5ccc(OCc6ccccc6)c(F)c5)c4c3)o2)CC1 [GW576924A]	100%	100%	100%	100%	95%	100%	100%	100%	95%	100%
CN1CCN(C(=O)c2ccc(NC(=O)Nc3ccc(N(C)c4ccnc(Nc5ccc(CS(C)(=O)=O)cc5)n4)cc3)cc2)CC1.Cl [GW830263A]	100%	56%	85%	79%	85%	99%	76%	92%	89%	87%
COc1cc2ncn(-c3cc(O[C@H](C)c4ccccc4Cl)c(C(N)=O)s3)c2cc1OC [GSK237701A]	92%	100%	100%	100%	72%	100%	83%	88%	89%	81%
NS(=O)(=O)c1ccc(N/N=C2\C(=O)Nc3ccc(C(=O)NCc4ccncc4)cc32)cc1 [GW300657X]	100%	100%	89%	100%	88%	94%	100%	100%	99%	100%
CN(C)c1cc2c(Nc3ccc4c(cnn4Cc4ccccc4)c3)ncnc2cn1 [GW282974X]	100%	89%	100%	98%	95%	33%	87%	95%	90%	90%
COc1cc(C=NNc2ncnc3c2cnn3-c2ccccc2)ccc1O [GW513184X]	100%	100%	100%	100%	100%	83%	100%	90%	94%	99%
NS(=O)(=O)c1ccc(N/N=C2\C(=O)Nc3ccc(Cl)cc32)cc1 [GW280670X]	100%	100%	100%	100%	96%	100%	100%	100%	100%	100%
Cl.O=C(Nc1ccc(Oc2ccc3[nH]c(NC(=O)c4ccccc4)nc3c2)cc1)Nc1cc(C(F)(F)F)ccc1F [GW709042A]	100%	75%	69%	100%	62%	90%	34%	54%	16%	82%
CN(C)CCNC(=O)Nc1ccc(N(C)c2ccnc(Nc3ccc(CS(C)(=O)=O)cc3)n2)cc1.Cl [GW830900A]	88%	76%	89%	85%	100%	90%	100%	81%	78%	78%
